Assay [1] can be described thus: compounds altering viability of human ES cells (AID 493140; call rule not given here;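 note: cells exposed to compounds for four days before counting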). Particulars: human embryonic stem cell survival screen; stronger effect = higher value.
A short description of assay [2]: P. berghei load reduction in hepatocytes – cell-based, HepG2, luciferase luminescence, HepG2 viability, primary screen (AID 624349; in the data active = parasite load remaining mostly below about 12%, no sharp cut-off; inactive = mostly above about 10%;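 note: 100% = mean of DMSO negative control wells on the same plate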). Particulars: P. berghei liver stage in HepG2, luciferase luminescence, concentration not given here; parasite load remaining: stronger effect = lower value; viability: measured here: HepG2 viability without parasites.
A short description of assay [3]: Wnt pathway potentiators raising nuclear beta-catenin – imaging, WNT3A-conditioned medium, mouse C2C12, NPC library, primary screen (AID 1117326; in the data active = nuclear beta-catenin stimulation mostly above about 4.2%, no sharp cut-off; inactive = mostly below about 10%). Particulars: stronger effect = higher value.
Assay [4] in a line: stimulators of insulin release from INS-1E, primary screen, cell-based, 5 mM glucose, NPC library (AID 1117329;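 active = compound raises insulin release from rat beta cells at 5 mM glucose, no numeric limit stated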). Particulars: rat INS-1E insulin secretion, at 10 µM, stronger effect = higher value.
The nature of assay [5]: growth inhibition of GSK3B-pretreated HCT116 cells – cell-based, CellTiter-Glo, 0.2 to 20 µM (AID 1117336;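 active = compounds lowering colon cancer cell viability after pretreatment blocking the GSK3B kinase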). Particulars: HCT116 viability after GSK3B inhibitor, at 20 µM, stronger effect = higher value. In general terms: In ATP-based viability assays light output follows the ATP content of the culture.
The nature of assay [6]: inhibition of endothelial tube formation, primary screen, imaging, VEGF stimulated, CD31 staining, tube area, NPC library (AID 1117340;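 active = compound that reduces growth-factor-driven endothelial tube area in a mixed cell culture, no cutoff stated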). Particulars: VEGF-stimulated ADSC/ECFC co-culture, at 10 µM, stronger effect = higher value.
Assay [7] can be described thus: GLP1 release stimulators, primary, NCI-H716, NPC library (AID 1117341;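 active = compound raises GLP1 secretion from the human gut endocrine cells, with no numeric limit stated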). Particulars: NCI-H716 cells, at 10 µM, stronger effect = higher value.
Assay [8] can be described thus: HCT116 colon cancer cell growth inhibition, primary screen, CellTiter-Glo luminescence, NPC library (AID 1117342;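 active = compounds that lower survival of HCT116 colon cancer cells in the luminescence readout, no numeric limit stated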). Particulars: at 20 µM (top of the series).
The nature of assay [9]: reduced SW480 viability measured with CellTiter-Glo, NPC library, primary (AID 1117343;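 active = compounds that lower viability of the colon cancer cells in the luminescence readout, with no numeric limit stated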). Particulars: CellTiter-Glo luminescence; at 20 µM (top of the series) unless noted.
Assay [10] can be described thus: NPC library primary testing for decreased DLD-1 cell viability via CellTiter-Glo (AID 1117346;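 active = compounds that lower survival of DLD-1 colon cancer cells in the luminescence readout, no cutoff given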). Particulars: DLD-1 viability, CellTiter-Glo luminescence; at 20 µM (top of the series).
Assay [11] is described as follows: viability loss with induced miR-34 in A549 – imaging, A549 dox-inducible miR-34, nuclei and caspase counts, primary screen (AID 1347080;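 active = compounds whose cell count with miR-34 switched on is under 0.7 times the count with it off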). Particulars: A549 miR-34 inducible, Hoechst nuclei count, 48 h.
Assay [12] in a line: MELAS cybrid and Rieske KO viability enhancers – cell-based, MELAS cybrids, Rieske KO mouse fibroblasts, CellTiter-Glo, primary screen (AID 1508586).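 Note: z relative to plate mean and SD of compound and empty wells.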 Particulars: low glucose.
Assay [13] can be described thus: galactose survival enhancers in mitochondrial complex I cybrids – cell-based, galactose medium, ATP luminescence, primary screen (AID 1645843;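 active = z-score of at least 1.8 in each of two replicates, scored against plate mean and spread of sample wells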;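 note: positive z means more ATP and so rescue of galactose-driven cybrid death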). Particulars: complex I mutant cybrid cells, 72 h, stronger effect = higher value.
Where [14] appears, read: stronger effect = lower value, cell number ratio, induced over uninduced.
Where [15] appears, read: measured here: relative caspase fold change +Dox/-Dox.
Where [16] appears, read: measured here: total cells with miR-34 induction, stronger effect = lower value.
Where [17] appears, read: measured here: total cells without miR-34 induction.
Where [18] appears, read: MELAS cybrid survival, CellTiter-Glo 48 h, stronger effect = higher value.
Where [19] appears, read: Rieske KO mouse fibroblast survival, CellTiter-Glo 72 h.

Values joined by “and” are separate entries in the source; they are usually repeats but may differ in a detail not shown here. Identical values can stand only once. Active and inactive are the calls of the source.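 Rule for the calls, unless noted: active = mean z-score across replicates of 1.96 or higher in either the MELAS or the Rieske mutant cell line; inactive = the rest.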

For the molecule `CC(C)(C)C(=O)OCOC(=O)[C@@H]1N2C(=O)[C@@H](NC(=O)[C@H](N)c3ccccc3)[C@H]2SC1(C)C`, in [1], the survival is 8.83 (inactive). The parasite load remaining in [2] was 105% (inactive). Also, the viability in [2] is 75%. In addition, the nuclear beta-catenin stimulation in [3] (at 10 µM) was -2.4% (inactive); in assay [3] (stimulation, at 2 µM), -1.3%. In addition, in [4], the insulin secretion stimulation was 2.2% (inactive). Moreover, the viability decrease in assay [5] was -4.7% (inactive). For the same molecule, in assay [6], the tube area decrease was -15.2% (inactive). For the same molecule, the GLP1 secretion stimulation in [7] was 2.6% (inactive). For the same molecule, the inhibition of viability in assay [8] is -17.9% (inactive). Moreover, the values for the viability decrease (inhibition) in [9] and in [10] were 5.3% (inactive) and -16.8% (inactive), respectively. The fold change is 0.926 (inactive) in assay [11] (setting [14]) and 0.701 in assay [11] (setting [15]). In addition, the cell count was 9310 in assay [11] (setting [16]) and 10100 in assay [11] (setting [17]). Moreover, the figures for the z-score in assay [12] (setting [18]) and in assay [12] (setting [19]) were -1.1 (inactive) and -0.251, respectively.
In the case of `Cc1cc2c(OCC(CNC(C)(C)C)OC(=O)c3ccccc3)cccc2[nH]1` (stereo not given), the parasite load remaining in assay [2] is 45.6% (inactive). Also, the viability in assay [2] was found to be 114%. The nuclear beta-catenin stimulation is -0.6% (inactive) in assay [3] (at 10 µM) and -2.3% in assay [3] (stimulation, at 2 µM). For the same molecule, the insulin secretion stimulation in assay [4] is 38.9% (active). Also, in assay [5], the viability decrease was 8% (inactive). Moreover, the tube area decrease in assay [6] was -1.9% (inactive). Moreover, the GLP1 secretion stimulation in assay [7] was 8.9% (inactive). For the same molecule, the inhibition of viability in [8] is 30.9% (inactive). Moreover, the viability decrease (inhibition) was -10.4% (inactive) in [9] and -25.2% (inactive) in assay [10]. The fold change in assay [11] (setting [14]) was 0.853 (inactive); in assay [11] (setting [15]) it was 1.26. For the same molecule, the cell count turned out to be 9400 in assay [11] (setting [16]) and 11000 in assay [11] (setting [17]). The results for the z-score in [12] (setting [18]), in [12] (setting [19]) and in assay [13] were -0.871 (inactive), -1.26 and 0.13 (inactive), respectively.
Turning to `CCCCc1cc2ccccc2c(OCCN(C)C)n1`, the survival in [1] is 4.17 (inactive). Also, the parasite load remaining in [2] is 105% (inactive) and 71.5% (inactive). The viability in assay [2] was 105% and 79.9%. Also, the nuclear beta-catenin stimulation was 0.2% (inactive) in assay [3] (at 10 µM) and -0.1% in assay [3] (stimulation, at 2 µM). The insulin secretion stimulation in assay [4] was 4.6% (inactive). The viability decrease in [5] was -84.3% (inactive). In addition, the tube area decrease in assay [6] was 15.9% (inactive). In [7], the GLP1 secretion stimulation was 3.1% (inactive). Further, the inhibition of viability in [8] is 22.3% (inactive). Moreover, the figures for the viability decrease (inhibition) in [9] and in [10] were 72.1% (active) and -3.7% (inactive), respectively. Further, the fold change was 0.931 (inactive) in [11] (setting [14]) and 1.26 in [11] (setting [15]). In addition, the cell count was found to be 6620 in assay [11] (setting [16]) and 7110 in assay [11] (setting [17]). In addition, the z-score in [12] (setting [18]) was 0.0733 (inactive); in [12] (setting [19]), 0.0128.
Regarding `COc1ccc(-c2cc(=S)ss2)cc1`, in assay [2], the parasite load remaining is 61.1% (inactive). In assay [2], the viability was determined as 107%. Moreover, the nuclear beta-catenin stimulation is -1.5% (inactive) in [3] (at 10 µM) and -0.3% in assay [3] (stimulation, at 2 µM). Besides, the insulin secretion stimulation in [4] was 3.1% (inactive). Moreover, in assay [5], the viability decrease was 11.9% (inactive). For the same molecule, the tube area decrease in assay [6] was -0.7% (inactive). Also, in [7], the GLP1 secretion stimulation is -6.2% (inactive). In addition, in assay [8], the inhibition of viability is 27.2% (inactive). The viability decrease (inhibition) in assay [9] is 22.2% (inactive); in assay [10] it was 11% (inactive). Further, the values for the fold change in [11] (setting [14]) and in assay [11] (setting [15]) were 0.899 (inactive) and 1.14, respectively. Also, the cell count was 8880 in assay [11] (setting [16]) and 9880 in assay [11] (setting [17]). The z-score in assay [12] (setting [18]) was 0.776 (inactive) and 0.734 (inactive); in assay [12] (setting [19]), 0.201 and 0.472; in [13] it was 0.675 (inactive).
Consider `NS(=O)(=O)c1cc2c(cc1Cl)NC(CC1CCCC1)NS2(=O)=O` (stereo not given), for which the survival in assay [1] is 5.92 (inactive). The parasite load remaining in assay [2] was 80.8% (inactive). The viability in assay [2] was 73%. The nuclear beta-catenin stimulation in assay [3] (at 10 µM) was -0.9% (inactive); in assay [3] (stimulation, at 2 µM) it was -1.5%. For the same molecule, the insulin secretion stimulation in assay [4] was 4.2% (inactive). Besides, the viability decrease in [5] is 1% (inactive). For the same molecule, the tube area decrease in assay [6] was 35.3% (inactive). In assay [7], the GLP1 secretion stimulation is 3.4% (inactive). In addition, in assay [8], the inhibition of viability was 1.1% (inactive). Also, the viability decrease (inhibition) in assay [9] is -15.3% (inactive); in assay [10], -0.6% (inactive). Further, the fold change in [11] (setting [14]) is 0.993 (inactive); in [11] (setting [15]), 0.594. Besides, the cell count is 9530 in assay [11] (setting [16]) and 9590 in assay [11] (setting [17]). Moreover, the z-score in assay [12] (setting [18]) was 0.486 (inactive); in [12] (setting [19]), -0.891.

For orientation: viability means a read-out of living cells in per cent, often relative to untreated cells.
